PubChem BioAssay AID1851 (National Center for Advancing Translational Sciences (NCATS), 2009)
Screen size: about 16,000 compounds; about 4,000 (25%) were called active. About 26% were inconclusive and are not listed. Not all results are given here. Values without a mark were called inactive. Calls follow the shape of the dose curve; as a rule, active = well fitted curve in the direction sought with a large enough effect; inconclusive = small, poorly fitted or top-dose-only effect, or effect the other way; inactive = no such curve, though single readings can be large or run the other way.

Target: Cytochrome P450 2C9 (Homo sapiens) (UniProt P11712)
Sequence (P11712 whole entry, looked up): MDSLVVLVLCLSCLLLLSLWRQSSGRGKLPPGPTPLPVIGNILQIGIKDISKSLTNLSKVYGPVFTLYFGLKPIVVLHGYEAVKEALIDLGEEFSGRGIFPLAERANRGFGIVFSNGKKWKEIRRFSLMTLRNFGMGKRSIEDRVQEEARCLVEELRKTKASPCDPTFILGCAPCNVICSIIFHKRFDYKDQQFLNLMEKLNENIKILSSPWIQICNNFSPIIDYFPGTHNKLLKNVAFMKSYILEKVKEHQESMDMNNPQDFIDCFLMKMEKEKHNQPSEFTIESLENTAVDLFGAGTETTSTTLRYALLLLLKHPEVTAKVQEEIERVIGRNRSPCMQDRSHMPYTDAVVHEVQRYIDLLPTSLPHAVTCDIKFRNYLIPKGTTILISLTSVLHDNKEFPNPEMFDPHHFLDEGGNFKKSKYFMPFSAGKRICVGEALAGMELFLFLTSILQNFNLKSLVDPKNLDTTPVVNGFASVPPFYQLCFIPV
Test: Cytochrome panel assay with activity outcomes
Details: recombinant CYP, pro-luciferin dealkylation, luminescence, p450-cyp2c9; series mostly up to 57.1 µM
% is scaled to controls: 0 for no effect and ±100 for the full control effect.

Row | SMILES | AC50 | activity, negative = inhibition
1 | O=C(O)c1cccnc1SCC(=O)N1CCCCCC1 | inactive | –
2 | COc1ccc(COC(=O)N/N=C2/C[C@@H](O)[C@@H](O)[C@@H]3[C@@H]4C(=O)N([C@@H](C)c5ccccc5)C(=O)[C@H]4CC[C@H]23)cc1 | – | 0.0971% [at 11.4 µM]
3 | Cc1cc(Cl)ccc1Oc1ncnc2oc(-c3ccccc3)cc12 | 4.47 µM (active) | –
4 | CCCCOc1ccc(OC(=O)c2cccnc2)cc1 | 14.1 µM (active) | –
5 | COc1ccc(-c2cc(C(=O)Nc3cc(OC)c(OC)c(OC)c3)no2)cc1OC | inactive | –
6 | O=C1/C(=C\c2ccc(Br)o2)SC(=Nc2ccccc2)N1c1ccccc1 | 0.398 µM (active) | –
7 | C[C@@H](N1CCOCC1)[C@@](O)(c1ccccc1)c1ccccn1 | – | 16.5% [at 11.4 µM]
8 | O=C(CCN1C(=O)c2ccccc2C1=O)Oc1ccc2ccccc2c1 | inactive | –
9 | COC(=O)C1CCN(CC(=O)Nc2sc3c(c2C#N)CCC3)CC1 | 5.62 µM (active) | –
10 | COc1cc2c(cc1OC)C(C(=O)N1CCOCC1)C(c1cccs1)N(C)C2=O (stereo unspecified) | inactive | –
11 | Nc1cccc(OCc2nc(N)nc(N)c2-c2ccc(Cl)cc2)c1 | – | -4.32% [at 11.4 µM]
12 | COc1ccc(-n2c(=O)c(-c3ccc(F)c(F)c3)nc3cncnc32)cc1 | inactive | –
13 | CN(Cc1cccc2ccccc12)Cc1cccc2ccccc12 | – | -23.2% [at 11.4 µM]
14 | CC(Sc1nnc(Cc2cccs2)n1C1CCCCC1)C(N)=O (stereo unspecified) | inactive | –
15 | COc1ccc2[nH]cc(CCNc3ncncc3-c3ccccc3C(F)(F)F)c2c1 | 0.1 µM (active) | –
16 | CCCCN1C(=O)CCC(C(=O)O)C1c1ccccc1 (stereo unspecified) | inactive | –
17 | CCOC(=O)CSC1=C(C#N)C(c2sccc2C)CC(=O)N1 (stereo unspecified) | 12.6 µM (active) | –
18 | Clc1ccccc1OCCCCN1CCCC1 | inactive | –
19 | O=C(O)CN1CCN(Cc2ccc(F)cc2Cl)C1=O | 0.316 µM (active) | –
20 | Cc1cccc([C@@H]2CN(C)CCc3c2cc(O)c(O)c3Cl)c1 | inactive | –
21 | Cc1noc2ncnc(Oc3ccc4ccccc4c3)c12 | 25.1 µM (active) | –
22 | COCc1c(C(N)=O)nnn1-c1nonc1N | inactive | –

Row | SMILES | AC50 | activity, negative = inhibition
23 | COc1ccc([C@@H]2CC(=O)c3c(O)cc(O[C@H]4O[C@@H](CO[C@H]5O[C@@H](C)[C@@H](O)[C@@H](O)[C@@H]5O)[C@@H](O)[C@@H](O)[C@@H]4O)cc3O2)cc1O | – | 9.98% [at 25.6 µM]
24 | COc1ccc(/C=N/NC(=O)c2ccn[nH]2)cc1COc1ccc(F)cc1 | 25.1 µM (active) | –
25 | FC(F)(F)c1ccccc1-c1nc(NCc2cccs2)c2ccccc2n1 | – | -25.9% [at 2.29 µM]
26 | N#Cc1cccc(NC(=O)N2CC3(CCN(C(=O)c4cnccn4)CC3)C2)c1 | inactive | –
27 | OC[C@@H](O)CNc1ncnc2ccccc12 | – | 23.8% [at 11.4 µM]
28 | CN1CC[C@@]2(CCN3CCc4c(oc5ccccc45)[C@@H]3C2)N(C)C1=O | inactive | –
29 | O[C@@H](c1cc([C@@]23C[C@H]4CC[C@@H]2C[C@H](C4)C3)nc2c(Cl)cc(Cl)cc12)[C@@H]1CCCCN1 | – | -4.65% [at 11.4 µM]
30 | Cc1ccc(-n2c(SCC(=O)NCc3ccco3)nc3sc4c(c3c2=O)CC(C)(C)SC4)cc1 | 2.24 µM (active) | –
31 | CCNc1ncc2nc(-c3cn(C)c4ccccc34)c(=O)n(Cc3cccc(OC)c3)c2n1 | inactive | –
32 | Cc1ccc(S(=O)(=O)NCc2cccc([N+](=O)[O-])c2)cc1 | – | 24.1% [at 11.4 µM]
33 | COc1cccc(CNC(=O)CCNC(=O)Cn2ccc3ccccc3c2=O)c1 | 3.16 µM (active) | –
34 | C/C(=C\C(=O)c1ccc(Cl)cc1)NCc1ccc2c(c1)OCO2 | 7.94 µM (active) | –
35 | CCCCNc1nc(-c2ccccc2)c(C(=O)OCC)cc1C#N | 3.16 µM (active) | –
36 | CN1CCN(c2ncc3nc(-c4cc(F)cc(F)c4)c(=O)n(CCc4ccccc4)c3n2)CC1 | inactive | –
37 | COc1cccc(-c2cc(NCc3ccc(OC)cc3OC)ncn2)c1 | – | -18.3% [at 2.29 µM]
38 | O=c1c(-c2cccc(Cl)c2)nc2cncnc2n1-c1ccccc1 | 10 µM (active) | –
39 | COc1cc(/C=C(/C#N)c2nc3ccccc3[nH]2)ccc1OCC(=O)Nc1ccccc1C | 3.16 µM (active) | –
40 | CCOC(OCC)P(=O)(O)CCCNCc1ccc(Cl)c(Cl)c1 | inactive | –
41 | CSc1nc(C)c2c(n1)N(c1ccc(C(F)(F)F)cc1)CC2 | inactive | –
42 | C[C@@]1(CCOCc2ccccc2)NC(=O)NC1=O | – | -8.7% [at 11.4 µM]
43 | Cc1ncc([N+](=O)[O-])n1CCO | inactive | –
44 | COc1ccc(-c2cc(C(F)(F)F)nc(N3CCCCC3)n2)cc1OC | 10 µM (active) | –

Row | SMILES | AC50 | activity, negative = inhibition
45 | O=C(Nc1ccccc1)N1CCC2(CC1)CCN(C(=O)c1cnccn1)CC2 | inactive | –
46 | COc1ccc(NC(=O)CSc2nnc(C3CC3)n2-c2ccccc2)cc1 | 10 µM (active) | –
47 | C/C(=N\OC(=O)c1ccccc1)c1cc(-c2ccc(Cl)cc2)no1 | inactive | –
48 | C[C@H](Oc1ccccc1)C(=O)N[C@@H]1C(=O)N2[C@@H]1SC(C)(C)[C@@H]2C(=O)O | inactive | –
49 | O=C(Nc1nnc(CCS(=O)(=O)c2ccc(Br)cc2)s1)c1ccc([N+](=O)[O-])cc1 | inactive | –
50 | CCN(CC)CCCN(Cc1cc2ccc(C)c(C)c2[nH]c1=O)C(=O)NC1CCCCC1 | inactive | –
51 | CC(=O)c1cc2ccccc2oc1=O | – | 2.93% [at 25.6 µM]
52 | COc1ccc([C@@H]2CC(=O)c3c(O)cc(O)cc3O2)cc1O | 10 µM (active) | –
53 | COc1ccccc1CNc1ccnc(-c2ccc(N(C)C)cc2)n1 | – | -19.9% [at 2.29 µM]
54 | Cc1cc(/C=N/n2cnnc2)c(C)n1-c1ccc(OCc2ccccc2F)cc1 | 4.47 µM (active) | –
55 | COC(=O)c1ccccc1NC(=O)c1cc2nc(C3CC3)cc(C(F)(F)F)n2n1 | 3.55 µM (active) | –
56 | O=S(=O)(c1ccc(F)cc1)N1CC2CCCN2c2ccc(C(F)(F)F)cc21 (stereo unspecified) | 10 µM (active) | –
57 | COc1ccc(NC(=O)CN2CCN(CC(=O)Nc3ccccc3Cl)CC2)cc1 | 8.91 µM (active) | –
58 | O=C(O)c1cc2ccccc2c(Cc2cc3ccccc3c(C(=O)O)c2O)c1O (tested in a mixture with another compound) | inactive | –
59 | Cc1ccccc1C(=O)NNC(=O)c1ccoc1C | inactive | –
60 | COc1ccccc1-c1ccc2ncnc(NCc3ccccc3)c2c1 | 0.501 µM (active) | –
61 | N[C@@H](Cc1ccccc1)C(=O)O | – | 13.9% [at 11.4 µM]
62 | CC1CC(C)CN(C(=O)CSc2nnc(CSc3ncccn3)n2C)C1 (stereo unspecified) | inactive | –
63 | CCCC[C@@H]1C[C@H]1C(NC(=O)c1cccs1)c1ccc(Cl)cc1 (stereo partly specified) | 1 µM (active) | –
64 | C/C(CCC(=O)OC[C@@H]1O[C@H](C#Cc2ccccc2)C=C[C@@H]1Oc1ccc(C)cc1)=N/O[C@@H](C)c1cn([C@H](CO)Cc2ccccc2)nn1 | 3.16 µM (active) | –
65 | Cc1cccc(CN2CCN([C@@H](c3ccccc3)c3ccc(Cl)cc3)CC2)c1 | inactive | –
66 | COc1ccccc1-c1nc(N2CCN(C)CC2)c2ccccc2n1 | – | 11.5% [at 2.29 µM]

Row | SMILES | AC50 | activity, negative = inhibition
67 | O=C(NCC1CCCO1)C1CCC(=O)N1CCc1ccccc1 (stereo unspecified) | inactive | –
68 | COc1ccc(Oc2ncc3nc(CCc4ccccc4)c(=O)n(C4CC4)c3n2)cc1 | 12.6 µM (active) | –
69 | CN1CCCN([C@@H](c2ccccc2)c2ccc(Cl)cc2)CC1 | – | 0.463% [at 25.6 µM]
70 | CCOc1cc(/C=C2/SC(=O)N(CC(=O)N3CCc4ccccc4C3)C2=O)ccc1OCC(=O)O | 12.6 µM (active) | –
71 | COc1ccccc1S(=O)(=O)Nc1ccc(-c2nnc3n2CCCCC3)cc1 | inactive | –
72 | CCCC(=O)Nc1ccc(C(=O)NNC(=S)NC(=O)c2cccs2)cc1 | 20 µM (active) | –
73 | CCC(O)CNc1nc(-n2nc(C)cc2C)nc2sc3c(c12)CC(C)(C)OC3 (stereo unspecified) | 14.1 µM (active) | –
74 | COc1ccc2[nH]cc(CCNc3ccnc(-c4ccc(N(C)C)cc4)n3)c2c1 | – | -7.16% [at 2.29 µM]
75 | CN(C)CC/C=C1\c2ccccc2COc2ccccc21 | inactive | –
76 | C=C1c2cccc(O)c2C(O)=C2C(=O)[C@@]3(O)C(O)=C(C(N)=O)C(=O)[C@@H](N(C)C)[C@@H]3[C@@H](O)[C@H]12 | – | -17.4% [at 25.6 µM]
77 | COC(=O)[C@@]1(Cc2ccccc2)[C@H]2c3cc(C(=O)N(C)C)n(Cc4ccsc4Br)c3C[C@H]2CN1C(=O)c1ccccc1 | 3.98 µM (active) | –
78 | Cc1ccc(NC(=S)/C(=C(\[O-])c2ccc(C)c([N+](=O)[O-])c2)[n+]2ccccc2)cc1C | inactive | –
79 | CC[C@@]1([N+](=O)[O-])C[C@H]2C=C[C@@H]1C2 | – | -0.495% [at 11.4 µM]
80 | Cc1ccc(Nc2nc(-c3sc(NC(=O)c4cccc(Cl)c4)nc3C)cs2)cc1 | inactive | –
81 | O=C(N/N=C/c1cccc(Oc2ccccc2)c1)c1cccc(Br)c1 | 7.08 µM (active) | –
82 | O=C(CSc1nc2ccccc2o1)Nc1nc2ccccc2s1 | 3.98 µM (active) | –
83 | O=C(N/N=C/c1ccc([N+](=O)[O-])o1)c1cc(-c2ccncc2)nc2ccccc12 | 0.891 µM (active) | –
84 | COc1cc(OC)nc(NC(C)=O)n1 | inactive | –
85 | CCCC1c2c(ccc3ccccc23)Oc2ccc3ccccc3c21 | – | -4.51% [at 11.4 µM]
86 | Cc1ccc(S(=O)(=O)N2CCN(S(C)(=O)=O)C2)cc1 | inactive | –
87 | CC[C@]1(O)C[C@H]2CN(CCc3c([nH]c4ccccc34)[C@](C(=O)OC)(c3cc4c(cc3OC)N(C=O)[C@H]3[C@@](O)(C(=O)OC)[C@H](OC(C)=O)[C@@]5(CC)C=CCN6CC[C@]43[C@H]65)C2)C1 | inactive | –
88 | N=C(N)CCNC(=O)[C@@H]1CCC(N)=N1 | – | -0.797% [at 11.4 µM]

Row | SMILES | AC50 | activity, negative = inhibition
89 | CC(=O)OCC(=O)[C@@]1(O)CC[C@@H]2[C@H]3CCC4=CC(=O)CC[C@]4(C)[C@]3(F)[C@@H](O)C[C@@]21C | – | -3.55% [at 25.6 µM]
90 | Cc1ccc(S(N)(=O)=O)cc1NC(=O)/C=C/c1cccs1 | inactive | –
91 | C[C@@H]1Cc2ccccc2N1NC(=O)c1ccc(Cl)c(S(N)=O)c1 (stereo partly specified) | – | -4.47% [at 25.6 µM]
92 | c1cc(CN2CCCCC2)cc(OCCCNc2nc3ccccc3s2)c1 | inactive | –
93 | Cc1o[nH]c(=O)c1CC[C@H](N)C(=O)O | 10 µM (active) | –
94 | CN1CCN(c2nc3cc(C(F)(F)F)ccc3n3cccc23)CC1 | inactive | –
95 | CCCN1CNC(=S)N(c2cccc(C)c2C)C1 | inactive | –
96 | CN1CCC(=C2c3ccccc3CC(=O)c3sccc32)CC1 | inactive | –
97 | c1cncc(CNc2ncn[nH]2)c1 | – | -1.61% [at 11.4 µM]
98 | CN1c2ccccc2Oc2c(c(=O)n(C)c(=O)n2C)C1c1cccc([N+](=O)[O-])c1 (stereo unspecified) | 4.47 µM (active) | –
99 | COc1ccc(N2CC(C(=O)Nc3cc(C)on3)CC2=O)cc1 (stereo unspecified) | 14.1 µM (active) | –
100 | CN(C)CC(O)COc1cccc(OCC(O)CN(C)C)c1 (stereo unspecified) | inactive | –
101 | COC(=O)c1cc2c(ccn2-c2ccc(F)cc2)n1CC(C)C | 10 µM (active) | –
102 | CN1CCN(CC(=O)N2c3ccccc3C(=O)Nc3cccnc32)CC1 | inactive | –
103 | O=C1C2=C(Nc3cc([N+](=O)[O-])ccc3N2)O[C@@H]1c1ccc([C@H]2OC3=C(Nc4ccc([N+](=O)[O-])cc4N3)C2=O)cc1 | – | -18.7% [at 11.4 µM]
104 | O=c1c2ccccc2nc2n1C(CSCc1cccc(C(F)(F)F)c1)CS2 (stereo unspecified) | 2 µM (active) | –
105 | CC(=O)N[C@@H]1CONC1=O | – | -5.39% [at 11.4 µM]
106 | COc1cc(C(=O)NC(=S)Nc2ccc3oc(=O)ccc3c2)cc(OC)c1OC | inactive | –
